High-throughput results from PubChem BioAssay.
Shiga inhibitor = A qHTS for Small Molecule Inhibitors of Shiga Toxin; 9.2% of 290,000 active; Vero cells, Shiga toxin protein synthesis inhibition reporter; AID 2315, 2010; inhibition, % at 38.7 µM; in the data active = inhibition mostly above about 28%, no sharp cut-off; inactive = mostly below about 43%
Sm TGR inh = qHTS Assay for the Inhibitors of Schistosoma Mansoni Peroxiredoxins | AID 485364, 2010 | purified TGR, DTNB reduction, TNB absorbance 405 nm | 3% of 360,000 active | Schistosoma mansoni thioredoxin glutathione reductase (TGR), Q962Y6 | Potency, µM (highest dose often 114 µM), hits mostly inhibitors; also: nearly all actives have a fitted effect of over 60% in size
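TGR 20 nM + NADPH 100 uM (dispensed conc.), cpd preinc 15 min RT; start with NADPH (500 uM addition) then DTNB (15 mM addition). Kinetic TNB absorbance, 405 nm filter. Four-parameter Hill fit across titration.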
LmPK inhibitor = qHTS Assay for Inhibitors of Leishmania Mexicana Pyruvate Kinase (LmPK); Q27686; purified LmPK, Kinase-Glo ATP luminescence, 1 h; Potency, µM (doses to about 57.5 µM), actives largely listed as inhibitors; 0.37% of 290,000 active; AID 1721, 2009
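Pyruvate kinase activity monitored as ATP production (luciferase luminescence). Conditions: 0.1 nM enzyme, 0.5 mM PEP, 0.1 mM ADP, 1 h, RT; normalized against uninhibited and no-enzyme wells.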
CHX counter = Cycloheximide Counterscreen for Small Molecule Inhibitors of Shiga Toxin | cell reporter, cycloheximide protein synthesis inhibition counterscreen | max response, % | 12% of 300,000 active; in the data active = max response mostly above about 13%, no sharp cut-off; inactive = mostly below about 14%; also: read at 38.3 µM for the half of the compounds with a filed dose
Tb PYK inh = qHTS of Trypanosoma Brucei Inhibitors; pyruvate kinase (Trypanosoma brucei), Q57TT1; TbPYK enzyme, Kinase-Glo Plus ATP luminescence, 45 min; Potency, µM (titrated, usually from 76.8 µM), hits mostly inhibitors; 0.12% of 410,000 active; AID 624173, 2012; also: nearly all actives have a fitted effect of over 50% in size
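Activity of T. brucei pyruvate kinase was followed by Kinase-Glo Plus luminescence after the enzyme reacted 45 min at room temperature with 130 uM ADP (final) and substrate. Test compounds were added before ADP at multiple concentrations.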
Giardia FBPA inh = qHTS Assay for Inhibitors of Fructose-1,6-bisphosphate Aldolase from Giardia Lamblia; A8B2U2; purified Giardia FBPA; Potency, µM (titrated, usually from 59.6 µM), hits mostly inhibitors; 0.71% of 290,000 active; AID 2451, 2010; also: nearly all actives have a fitted effect of over 55% in size
Target sequence (A8B2U2 whole entry, looked up): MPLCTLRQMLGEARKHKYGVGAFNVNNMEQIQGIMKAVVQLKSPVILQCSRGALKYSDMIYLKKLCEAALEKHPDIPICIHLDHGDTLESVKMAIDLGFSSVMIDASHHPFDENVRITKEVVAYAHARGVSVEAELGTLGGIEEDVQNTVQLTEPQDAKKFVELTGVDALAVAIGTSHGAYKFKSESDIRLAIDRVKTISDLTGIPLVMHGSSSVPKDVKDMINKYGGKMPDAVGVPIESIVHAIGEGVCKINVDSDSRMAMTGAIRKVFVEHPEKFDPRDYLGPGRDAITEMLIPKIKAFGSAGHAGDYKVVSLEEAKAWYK
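40 nM FBPA preincubated 10 min at RT with compound (up to 57.5 uM final), then substrate plus GAPDH/TPI/NAD/arsenate coupling and diaphorase/resazurin added. Fluorescence read after 20 min at RT, 525/598 nm.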
Hits are given with their value; 0 = inactive; ? = inconclusive; - = not tested or not shown; [ ] = another dose, or the depositor's remark. The full list was thinned out, with hits kept by preference. Unless noted, calls follow the shape of the dose curve; as a rule, active = well fitted curve in the direction sought with a large enough effect; inconclusive = small, poorly fitted or top-dose-only effect, or another doubt; inactive = no such curve, though single readings can be large; an effect the other way counts as inactive or inconclusive.

SMILES | Shiga inhibitor | Sm TGR inh | LmPK inhibitor | CHX counter | Tb PYK inh | Giardia FBPA inh
NS(=O)(=O)c1ccc(NC(=O)COC(=O)CCC2CCCC2)cc1 | 0 | 0 | 0 | 0 | 0 | 0
COc1cc(C(=O)Nc2cccc(OCc3cc(=O)n4c(C)csc4n3)c2)cc(OC)c1OC | - | 0 | - | - | 0 | -
COc1ccc(Br)cc1CN(C)C(C)C(=O)Nc1cccc(C(C)=O)c1 (centres undefined) | 0 | 22µM | 0 | 0 | 0 | 0
Cc1ccc2[nH]cc(CCNC(=O)/C=C/c3ccco3)c2c1 | 0 | 28µM | 0 | 0 | 0 | 0
CN(C)c1ccc(C(=O)c2ccc(O)cc2O)cc1 | 54 | 0 | 0 | 29 | 0 | 0
Cn1cc([N+](=O)[O-])c(C(=O)NCc2cc3ccccc3[nH]2)n1 | 0 | 0 | 0 | 0 | 0 | 0
O=C(CSc1nnc(-c2ccc(Cl)s2)o1)N1CCOCC1 | 62 | 0 | 0 | 0 | - | 0
CCOc1ccc(C(=O)NC2CC(=O)N(c3ccc4c(c3)OCCO4)C2)cc1 (centres undefined) | - | 0 | - | - | 0 | -
Cc1ccc(C)n1-c1sc2c(c1C(=O)O)CCCC2 | 0 | 0 | 0 | 0 | 0 | 0
N#CC1=C(N)OC2=C(CC/C2=C\c2ccc(F)cc2)C1c1ccc(F)cc1 (centres undefined) | 0 | 25µM | 0 | 0 | - | 0
O=C(Nc1cnccn1)Nc1cccc(Cl)c1Cl | 0 | 0 | 0 | 26.3 | 0 | 0
COC(=O)c1ccc(C(=O)Nc2ccc3c(c2)C(=O)NC3=O)cc1 | 0 | 0 | 0 | 0 | 0 | 0
O=C1/C(=C/c2ccc([N+](=O)[O-])cc2)CCc2ccccc21 | 127 | 0 | 0 | 71 | - | 0
Cc1cccc(NC(=O)N2CCCCCC2)c1 | 55.9 | 0 | 0 | 38.0 | 0 | 0
COc1ccc2cc3cc(C(=O)Nc4cc(C)c(Cl)cc4OC)oc3nc2c1 | - | 0 | - | - | 0 | -
CCCCn1c(N)c(N(CC(C)C)C(=O)c2cc3ccccc3cc2OC)c(=O)[nH]c1=O | - | - | - | - | 0 | -
Cc1ccc(NC(=O)c2ccc(CSc3nnc(C)s3)cc2)cc1 | 140 | 0 | 0 | 55 | 0 | 0
O=C(/C(=C/O)N=Nc1cccc(C(F)(F)F)c1)c1ccccc1 | 0 | 0 | 0 | 0 | 0 | 0
CN(c1ccc(C(=O)N2CCOCC2)cc1)S(=O)(=O)c1ccc(Cl)cc1 | 34.1 | 0 | 0 | 10.1 | 0 | -
Fc1cccc(-c2nc(-c3ccncc3)no2)c1 | - | 0 | - | - | 0 | -
CC(=O)c1cccc(NC(=O)NC2CCCCCCC2)c1 | 0 | 0 | 0 | 36 | 0 | 0
Oc1ccc(Cl)cc1N=Cc1sc2ccccc2c1Cl | 61 | ? | 0 | 41 | 0 | 0
O=C(O)c1ccc(CSc2nc3ccc(N4C(=O)C5C6C=CC(C6)C5C4=O)cc3s2)cc1 (centres undefined) | 0 | 0 | 0 | 0 | 0 | 0
CCc1ccc(-n2c(C)cc(/C=N/NC(=O)c3ccncc3)c2C)cc1 | 0 | - | 0 | 0 | 0 | 0
O=C(O)/C=C/C(=O)Nc1cccnc1 | 0 | 0 | 0 | 0 | 0 | 0
SMILES | Shiga inhibitor | Sm TGR inh | LmPK inhibitor | CHX counter | Tb PYK inh | Giardia FBPA inh
Cc1ccc(NC(=O)C(=O)c2ccc(C)cc2)cc1 | 0 | 0 | 0 | 57 | 0 | 0
COc1c(C)cc(C(=O)C2CCCN(C(=O)c3cccc(-n4cccn4)c3)C2)cc1C (centres undefined) | 0 | 0 | 0 | 13 | 0 | 0
CCOCCCNC(=O)c1c(NC(=O)c2cc(=O)c3ccccc3o2)sc2c1CCC2 | - | 0 | - | - | 0 | -
COC(=O)c1ccc(NC(=O)CCOc2ccccc2)cc1 | 0 | 0 | 0 | 22 | 0 | 0
COc1cccc(C(=O)OCC(=O)NCCCc2ccccc2)c1 | 0 | 79µM | 0 | 0 | 0 | 0
C/C(=N/NC(=O)c1cccs1)c1ccco1 | 94.9 | 0 | ? | 56.0 | 0 | 0
Cc1cc(C)n2nc(CNC(=O)c3ccc(Cl)cc3)nc2n1 | - | 0 | - | - | 0 | -
CN[C@H]1C[C@@H](N)[C@H](O)[C@@H](O[C@@H]2O[C@H](CO)[C@H](O)[C@@H]3O[C@]4(O[C@@H]23)O[C@H]([C@@H](N)CO)[C@H](O)[C@@H](O)[C@H]4O)[C@@H]1O | - | - | - | - | 0 | -
Cc1ccc(C)c(Nc2nn3c(=O)c4ccc(C(=O)NCc5cccs5)cc4nc3s2)c1 | - | 0 | - | - | 0 | -
C/C(=N\NC(=O)CN1CCN(Cc2ccccc2)CC1)c1cccs1 | 0 | 0 | 0 | 0 | 0 | 0
Fc1cccc(Cl)c1CSc1nnc2ccccn12 | 91.0 | 0 | 0 | 42.3 | 0 | 0
COc1ccc(NC(=O)c2ccc(-c3ccc(OC)cc3)s2)cc1 | 72 | 0 | 0 | 0 | 0 | 0
COC(=O)c1ccc(C(NC(=O)OCc2ccccc2)/C(=C/[C@@H](C)C(=O)NC2CCCCC2)c2cccnc2)cc1 (some centres undefined) | - | - | - | - | - | 0
CN(C)c1ccc(CN(Cc2ccco2)C(=O)COc2ccc(F)cc2)cc1 | - | 0 | - | - | 0 | -
O=C(O)CCN1C(=O)c2ccc(Oc3ccc([N+](=O)[O-])cc3)cc2C1=O | 0 | 0 | 0 | 0 | 0 | 0
COc1cccc(/C=C2\Oc3cc(OC(=O)N4CCOCC4)ccc3C2=O)c1 | 0 | 0 | 0 | 0 | 0 | 0
N#Cc1c(N2CCCC2)nsc1-c1ccccc1 | 102 | 0 | 0 | 52 | 0 | 0
CC(=O)OC[C@@H]1O[C@@H](O/N=C2/C[C@@H](O)[C@@H](O)[C@@H]3[C@@H]4C(=O)N(c5cccc(Oc6ccccc6)c5)C(=O)[C@H]4CC[C@@H]23)[C@H](OC(C)=O)[C@H](OC(C)=O)[C@@H]1OC(C)=O | - | - | - | - | - | 0[12.9 µM]
CCOC(=O)CSc1nc(C)c2cccc(C)c2n1 | 0 | 0 | 0 | 0 | 0 | 0
O=C(NCc1ccco1)c1nn2c(C(F)(F)F)cc(-c3cccs3)nc2c1Br | 0 | 32µM | 0 | 0 | 0 | 0
CCOc1ccccc1CNC(=O)c1ccc(NC(=O)C2=C(C)OCCS2)cc1 | 0 | 0 | 0 | 0 | 0 | -
COc1ccc(NC(=O)NCc2ccccc2F)cc1OC | 0 | 0 | 0 | 0 | 0 | 0
Cc1cc2oc(=O)cc(Cn3ncc(Cl)c(Cl)c3=O)c2cc1Cl | 0 | 3.5µM | 0 | 0 | 0 | 0
Cc1cccc(NC(=O)c2sc(-n3nc(C)c(CCC(C)C)c3C)nc2C)c1 | - | 0 | - | - | 0 | -
CC(=O)c1ccc(Sc2nnnn2-c2ccccc2)c([N+](=O)[O-])c1 | 0 | 35µM | 0 | 0 | 0 | 0
CC(C)c1ccc(NC(=O)CCNS(=O)(=O)c2ccc3c(c2)oc(=O)n3C)cc1 | - | 0 | - | - | 0 | -
Cc1c(C(=O)Nc2ccncc2)sc2nc(-c3ccc(F)cc3)cn12 | 0 | 0 | 0 | 17 | 0 | 0
Cc1ccc(-c2nc(NCc3ccco3)c3ccccc3n2)cc1 | 36.3 | 0 | 0 | 69.0 | 0 | 0
